Where a name gives a salt, the structure may show the parent alone.
system: Saccharomyces cerevisiae BY4741 SeMeCo community; assay: z-score of subpopulation abundance vs DMSO median, subpopulation auxotrophic for H; higher = larger share of this subpopulation than in DMSO controls; conditions: 10 µM; 24 h; SM minimal medium; subpopulation (auxotrophy): H
Experimental: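 Fluorescent four-plasmid SeMeCo (self-establishing metabolically cooperating S. cerevisiae BY4741 community; plasmids pH-mRuby2, pL-mWasabi, pU-eCFP, pM-TagRFP657) was grown 24 h in minimal SM medium with each Selleck FDA-approved drug at 10 µM in 384-well plates. Cells were fixed and imaged by high-content confocal microscopy. For each auxotrophic subpopulation (and the prototroph), a z-score gives the deviation from the DMSO vehicle-control population median.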

Compound | z-score of subpopulation abundance
COC(=O)C1=C(C)NC(C)=C(C(=O)OCCN(C)Cc2ccccc2)C1c1cccc([N+](=O)[O-])c1 (stereo not given) [Nicardipine HCl] | 0.19
CC/C(=C(\c1ccccc1)c1ccc(OCCN(C)C)cc1)c1ccccc1 [Tamoxifen] | 1.57
O=C1c2cccc3c2[C@H](CCC3)CN1[C@@H]1CN2CCC1CC2 [Palonosetron] | -0.77
C=CCN1CCCC1CNC(=O)c1cc2nn[nH]c2cc1OC (stereo not given) [Alizapride HCl] | -0.87
C=C[C@]1(C)C[C@@H](OC(=O)CSC(C)(C)CNC(=O)[C@H](N)C(C)C)[C@]2(C)[C@H](C)CC[C@]3(CCC(=O)[C@H]32)[C@@H](C)[C@@H]1O [Valnemulin HCl] | 0.85
CC1(C)S[C@@H]2[C@H](NC(=O)[C@H](C(=O)O)c3ccsc3)C(=O)N2[C@H]1C(=O)O [Ticarcillin sodium] | 0.6
COc1ccc(C(Cl)=C(c2ccc(OC)cc2)c2ccc(OC)cc2)cc1 [Chlorotrianisene] | 1.21
CCCCOc1cc(C(=O)OCCN(CC)CC)ccc1N [Oxybuprocaine HCl] | -0.22
CN1[C@@H](CC(=O)c2ccccc2)CCC[C@H]1C[C@H](O)c1ccccc1 [Lobeline hydrochloride] | -0.65
Cc1nnc(SCC2=C(C(=O)O)N3C(=O)[C@@H](NC(=O)Cn4cnnn4)[C@H]3SC2)s1 [Cefazolin Sodium] | 1.95
C#C[C@]1(O)CC[C@H]2[C@@H]3CCc4cc(OC)ccc4[C@H]3CC[C@@]21C [Mestranol] | -0.4
CO/N=C(\C(=O)N[C@@H]1C(=O)N2C(C(=O)O)=C(COC(N)=O)CS[C@H]12)c1ccco1 [Cefuroxime sodium] | -1.01
OC1(c2ccc(Cl)c(C(F)(F)F)c2)CCN(CCCC(c2ccc(F)cc2)c2ccc(F)cc2)CC1 [Penfluridol] | 0.09
O=C1c2c(O)ccc(O)c2C(=O)c2c(NCCNCCO)ccc(NCCNCCO)c21 [Mitoxantrone 2HCl] | 21.2
CN(C)CCn1nnnc1SCC1=C(C(=O)O)N2C(=O)[C@@H](NC(=O)Cc3csc(N)n3)[C@H]2SC1 [Cefotiam hydrochloride] | 1.72
Cc1nc(Nc2ccc(F)cc2)nc(N2CCc3ccccc3C2C)c1C (stereo not given) [Revaprazan Hydrochloride] | 1
NC(=N\CCCCCC/N=C(N)/N=C(\N)Nc1ccc(Cl)cc1)/N=C(\N)Nc1ccc(Cl)cc1 [Chlorhexidine diacetate] | 0.93
Nc1ccc(S(=O)(=O)Nc2nccs2)cc1 [Sulfathiazole] | -1.09
CCn1cc(C(=O)O)c(=O)c2cc(F)c(N3CCNC(C)C3)c(F)c21 (stereo not given) [Lomefloxacin HCl] | 0.73
CC(=O)OC1CC2(C)C(CC(O)C3C4(C)CCC(O)C(C)C4CCC32C)C1=C(CCC=C(C)C)C(=O)O (stereo not given) [Fusidine] | 2.59

Compound | z-score of subpopulation abundance
COc1ccccc1N1CCN(CCCNc2cc(=O)n(C)c(=O)n2C)CC1 [Urapidil HCl] | -0.78
CC[C@H]1OC(=O)C[C@@H](O)[C@H](C)[C@@H](O[C@@H]2O[C@H](C)[C@@H](O)[C@H](N(C)C)[C@H]2O)[C@@H](CCN2C[C@H](C)C[C@H](C)C2)C[C@@H](C)C(=O)/C=C/C(C)=C/[C@@H]1CO[C@@H]1O[C@H](C)[C@@H](O)[C@@H](OC)[C@H]1OC [Tilmicosin phosphate] | 2.1
Cc1nc2n(c(=O)c1CCN1CCC(c3noc4cc(F)ccc34)CC1)CCCC2 [Risperidone] | 0.92
CC1=Nc2ccc(Cl)cc2S(=O)(=O)N1 [Diazoxide] | -0.86
CO/N=C(/C(=O)N[C@@H]1C(=O)N2C(C(=O)OCOC(=O)C(C)(C)C)=C(C)CS[C@H]12)c1csc(N)n1 [Cefetamet pivoxil hydrochloride] | 1.26
O=C(O)c1ccccc1O [Salicylic acid] | -0.17
CC1(C)S[C@@H]2[C@H](NC(=O)[C@H](N)c3ccc(O)cc3)C(=O)N2[C@H]1C(=O)O [Amoxicillin] | 0.05
C[C@H]1NCc2cc(-c3ccc4c(=O)c(C(=O)O)cn(C5CC5)c4c3OC(F)F)ccc21 [Garenoxacin] | -0.22
O=C(O)CCCCCCCC(=O)O [Azelaic acid] | 0.43
Cc1ccccc1OCC(O)CO (stereo not given) [Mephenesin] | -0.65
Nc1ccc(S(=O)(=O)Nc2ccccn2)cc1 [Sulfapyridine] | -0.9
CCCCc1oc2ccc(NS(C)(=O)=O)cc2c1C(=O)c1ccc(OCCCN(CCCC)CCCC)cc1 [Dronedarone HCl] | 1.17
O=C(CCCN1CCC(O)(c2ccc(Cl)cc2)CC1)c1ccc(F)cc1 [Haloperidol] | -0.68
CNCCCC1c2ccccc2C=Cc2ccccc21 [Protriptyline hydrochloride] | 0.19
CN(C)CC(c1ccc(O)cc1)C1(O)CCCCC1 (stereo not given) [Desvenlafaxine] | -0.84
O=S1(=O)CCN(CN2CCS(=O)(=O)NC2)CN1 [Taurolidine] | -0.57
CO/N=C1\C[C@]2(C[C@@H]3C[C@@H](C/C=C(\C)C[C@@H](C)/C=C/C=C4\CO[C@@H]5[C@H](O)C(C)=C[C@@H](C(=O)O3)[C@]45O)O2)O[C@H](/C(C)=C/C(C)C)[C@H]1C [Moxidectin] | 1.63
CCCCOc1ccc(CC(=O)NO)cc1 [Bufexamac] | -0.53
CCCCCOc1ccc(-c2cc(-c3ccc(C(=O)N[C@H]4C[C@@H](O)[C@@H](O)NC(=O)[C@@H]5[C@@H](O)[C@@H](C)CN5C(=O)[C@H]([C@H](O)CC(N)=O)NC(=O)[C@H]([C@H](O)[C@@H](O)c5ccc(O)c(OS(=O)(=O)O)c5)NC(=O)[C@@H]5C[C@@H](O)CN5C(=O)[C@H]([C@@H](C)O)NC4=O)cc3)no2)cc1 [Micafungin Sodium] | 27.4
CCCSc1ccc2[nH]c(NC(=O)OC)nc2c1 [Albendazole] | -0.51

— the supplement of paper PMC8975748
